The panel holds about 79,000 compounds, 15% with a hit somewhere; the sample as a whole holds those more often. Activity calls are given as the source filed them. Rule as the data show it: active = growth inhibition above about 70%; inactive = the rest.
Key:
[1] = NCI Yeast Anticancer Drug Screen. Data for the wt2 strain (AID 169);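 also: 0% = growth of vehicle-treated yeast cultures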; settings: S. cerevisiae wt2 strain growth inhibition, hits give high values
In short: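 Against vehicle-treated controls, the growth of yeast exposed to each compound was compared, and the inhibition was recorded.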

[2] = NCI Yeast Anticancer Drug Screen. Data for the mlh1 strain (AID 171);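 also: 0% = growth of vehicle-treated control cultures of the same strain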; settings: S. cerevisiae mlh1 strain growth inhibition, hits give high values
In short: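 Measured: yeast growth. Reference: vehicle-treated controls. Organism: strain with a defined alteration affecting DNA damage repair or cell cycle control, treated with compound.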

[3] = NCI Yeast Anticancer Drug Screen. Data for the sgs1 strain (AID 173);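 also: 0% = growth of vehicle-only control cultures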; settings: S. cerevisiae sgs1 mutant, hits give high values
In short: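 Each compound was added to cultures of the altered yeast strain. Growth was recorded, and inhibition was derived by comparison with vehicle controls.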

[4] = NCI Yeast Anticancer Drug Screen. Data for the mlh1 rad18 strain (AID 175); settings: S. cerevisiae mlh1 rad18 strain growth inhibition, hits give high values
In short: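 Genetically defined yeast (DNA repair-deficient) exposed to compounds; growth inhibition determined relative to vehicle.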

[5] = NCI Yeast Anticancer Drug Screen. Data for the rad18 strain (AID 177); settings: S. cerevisiae rad18 mutant growth inhibition, hits give high values
In short: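 Vehicle-treated cultures served as the baseline for scoring compound-induced growth inhibition in DNA-repair-mutant yeast.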

[6] = NCI Yeast Anticancer Drug Screen. Data for the rad52 strain (AID 147);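 also: 0% = growth of vehicle-treated control cultures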; settings: S. cerevisiae rad52 mutant growth inhibition, hits give high values
In short: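 The repair-mutant yeast strain was incubated with compounds, then growth was read and inhibition derived relative to vehicle.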

[7] = NCI Yeast Anticancer Drug Screen. Data for the wt1 strain (AID 149);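 also: 0% = growth of vehicle-treated wt1 cultures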; settings: S. cerevisiae wt1 strain (SPY 50644) growth inhibition, hits give high values
In short: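 Using yeast strain wt1, compound-induced growth inhibition was determined against vehicle-treated cultures.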

[8] = NCI Yeast Anticancer Drug Screen. Data for the rad50EPP+ strain (AID 151);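 also: 0% = growth of vehicle-treated control cultures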; settings: S. cerevisiae rad50 mutant strain, hits give high values
In short: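 Vehicle-normalised growth inhibition; rad50EPP+ yeast strain, altered in DNA damage repair, compound-treated.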

[9] = NCI Yeast Anticancer Drug Screen. Data for the mgt1 strain (AID 153); settings: S. cerevisiae mgt1 mutant growth inhibition, hits give high values
In short: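 Vehicle-normalized growth inhibition is determined in mgt1 yeast, a strain selected for a defined alteration in DNA repair or cell cycle control.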

[10] = NCI Yeast Anticancer Drug Screen. Data for the rad50 strain (AID 155);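 also: 0% = growth of vehicle-only cultures of the same strain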; settings: S. cerevisiae rad50 strain growth inhibition, hits give high values
In short: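 Relative growth inhibition (compound vs vehicle) was measured in yeast with a defined repair-gene alteration.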

[11] = NCI Yeast Anticancer Drug Screen. Data for the mec2-1 strain (AID 157); settings: S. cerevisiae mec2-1 strain, hits give high values
In short: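 Mutant yeast (mec2-1) grown with compound; growth inhibition relative to vehicle control reported.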

[12] = NCI Yeast Anticancer Drug Screen. Data for the rad14 strain (AID 159);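 also: 0% = growth of vehicle-treated control cultures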; settings: S. cerevisiae rad14 strain growth inhibition, hits give high values
In short: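 Screen for anticancer potential: a yeast strain altered in DNA damage repair is grown with compound, and reduced growth is quantified against vehicle controls.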

[13] = NCI Yeast Anticancer Drug Screen. Data for the sgs1 mgt1 strain (AID 161);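 also: 0% = growth of cultures given vehicle only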; settings: S. cerevisiae sgs1 mgt1 strain, hits give high values
In short: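 Compounds are added to genetically altered yeast, and growth is compared with cultures given vehicle alone to give percent inhibition.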

[14] = NCI Yeast Anticancer Drug Screen. Data for the CLN2oe strain (AID 163);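 also: 0% = growth of vehicle-only control cultures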; settings: S. cerevisiae CLN2oe strain, hits give high values
In short: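 Compounds are applied to yeast harbouring a defined cell-cycle control change; reduced growth compared with vehicle-treated controls gives the value.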

[15] = NCI Yeast Anticancer Drug Screen. Data for the cln2 rad14 strain (AID 165);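 also: 0% = growth equal to vehicle treated cultures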; settings: S. cerevisiae cln2 rad14 strain, hits give high values
In short: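 Readout is yeast growth inhibition versus vehicle-treated controls, using a strain with cln2 and rad14 alterations exposed to compound.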

[16] = NCI Yeast Anticancer Drug Screen. Data for the bub3 strain (AID 167); settings: S. cerevisiae bub3 mutant strain, hits give high values
In short: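 Screening used yeast with an engineered genetic alteration affecting cell cycle control. Compound-exposed cultures were compared with vehicle cultures, and reduced growth was taken as inhibition.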

[17] = at 5.0 µM (retest, dose inferred, filed as 0.5)
[18] = at 50.0 µM (retest, dose inferred, filed as 5.0)

Measured: growth inhibition

C=COC(=O)N[C@H]1CCc2cc(OC)c(OC)c(OC)c2-c2ccc(SC)c(=O)cc21
inactive: [1]; at 1.2 µM -3% | [1]; at 3.7 µM -4% | [1]; at 11.0 µM -3% | [1]; at 33.0 µM 1% | [2]; at 1.2 µM 1% | [2]; at 3.7 µM -1% | [2]; at 11.0 µM 0% | [2]; at 33.0 µM 12% | [3]; at 1.2 µM -2% | [3]; at 3.7 µM -3% | [3]; at 11.0 µM 1% | [3]; at 33.0 µM 14% | [4]; [17] -8% | [4]; [18] 30% | [4]; at 50.0 µM 29.1% | [5]; at 1.2 µM -2% | [5]; at 3.7 µM 0% | [5]; at 11.0 µM 3% | [5]; at 33.0 µM 13%
active: [1]; at 100.0 µM 76% | [2]; at 100.0 µM 84% | [3]; at 100.0 µM 73% | [5]; at 100.0 µM 75%

N#Cc1nc(Nc2ccc(Cl)cc2)sc1N
active: [6]; at 100.0 µM 80% | [7]; at 100.0 µM 73% | [9]; at 33.0 µM 80% | [9]; at 100.0 µM 94% | [10]; at 50.0 µM 89.2% | [12]; at 100.0 µM 91% | [13]; at 50.0 µM 76.2% | [15]; [18] 92% | [15]; at 50.0 µM 84.6% | [16]; [18] 70% | [16]; at 50.0 µM 86% | [16]; at 100.0 µM 94% | [1]; at 33.0 µM 81% | [1]; at 100.0 µM 84% | [2]; at 100.0 µM 94% | [5]; at 100.0 µM 91%
inactive: [6]; at 1.2 µM -33% | [6]; at 3.7 µM -29% | [6]; at 11.0 µM -25% | [6]; at 33.0 µM 32% | [7]; at 1.2 µM -6% | [7]; at 3.7 µM -4% | [7]; at 11.0 µM -16% | [7]; at 33.0 µM 41% | [8]; at 1.2 µM -36% | [8]; at 3.7 µM -27% | [8]; at 11.0 µM -17% | [8]; at 33.0 µM -1% | [8]; at 100.0 µM 36% | [9]; at 1.2 µM -6% | [9]; at 3.7 µM -10% | [9]; at 11.0 µM 1% | [10]; at 1.2 µM -4% | [10]; at 3.7 µM -9% | [10]; [17] 18% | [10]; at 11.0 µM -1% | [10]; at 33.0 µM 27% | [10]; [18] -8% | [10]; at 100.0 µM 61% | [11]; at 1.2 µM -37% | [11]; at 3.7 µM -8% | [11]; [17] 8% | [11]; at 11.0 µM -15% | [11]; at 33.0 µM 19% | [11]; [18] 53% | [11]; at 50.0 µM 36.1% | [11]; at 100.0 µM 42% | [12]; at 1.2 µM -31% | [12]; at 3.7 µM -19% | [12]; at 11.0 µM -16% | [12]; at 33.0 µM 34% | [13]; [17] 9% | [13]; [18] 30% | [14]; at 1.2 µM 25% | [14]; at 3.7 µM 20% | [14]; at 11.0 µM 27% | [14]; at 33.0 µM 58% | [14]; at 100.0 µM 44% | [15]; [17] 39% | [16]; at 1.2 µM 18% | [16]; at 3.7 µM 23% | [16]; [17] 10% | [16]; at 11.0 µM 17% | [16]; at 33.0 µM 32% | [1]; at 1.2 µM -20% | [1]; at 3.7 µM -36% | [1]; at 11.0 µM -20% | [2]; at 1.2 µM 1% | [2]; at 3.7 µM 27% | [2]; at 11.0 µM 21% | [2]; at 33.0 µM 64% | [3]; at 1.2 µM -20% | [3]; at 3.7 µM -13% | [3]; at 11.0 µM -2% | [3]; at 33.0 µM -1% | [3]; at 100.0 µM 40% | [4]; [17] -29% | [4]; [18] -24% | [4]; at 50.0 µM 49.9% | [5]; at 1.2 µM -17% | [5]; at 3.7 µM -17% | [5]; at 11.0 µM -3% | [5]; at 33.0 µM 44%

Cc1ccnc2c(O)cccc12
active: [6]; at 3.7 µM 96% | [6]; at 11.0 µM 96% | [6]; at 33.0 µM 99% | [6]; at 100.0 µM 99% | [7]; at 11.0 µM 76% | [7]; at 33.0 µM 93% | [7]; at 100.0 µM 98% | [8]; at 3.7 µM 98% | [8]; at 11.0 µM 99% | [8]; at 33.0 µM 99% | [8]; at 100.0 µM 99% | [9]; at 3.7 µM 73% | [9]; at 11.0 µM 91% | [9]; at 33.0 µM 99% | [9]; at 100.0 µM 99% | [10]; at 3.7 µM 97% | [10]; at 11.0 µM 98% | [10]; at 33.0 µM 99% | [10]; [18] 99% | [10]; at 50.0 µM 98.2% | [10]; at 100.0 µM 99% | [11]; at 3.7 µM 98% | [11]; at 11.0 µM 100% | [11]; at 33.0 µM 100% | [11]; [18] 98% | [11]; at 50.0 µM 97.3% | [11]; at 100.0 µM 100% | [12]; at 11.0 µM 83% | [12]; at 33.0 µM 98% | [12]; at 100.0 µM 99% | [13]; [17] 73% | [13]; [18] 99% | [13]; at 50.0 µM 97.8% | [14]; at 3.7 µM 98% | [14]; at 11.0 µM 99% | [14]; at 33.0 µM 100% | [14]; at 100.0 µM 99% | [15]; [18] 96% | [15]; at 50.0 µM 97.5% | [16]; at 11.0 µM 98% | [16]; at 33.0 µM 99% | [16]; [18] 99% | [16]; at 50.0 µM 97.9% | [16]; at 100.0 µM 99% | [1]; at 11.0 µM 80% | [1]; at 33.0 µM 84% | [1]; at 100.0 µM 97% | [2]; at 3.7 µM 99% | [2]; at 11.0 µM 99% | [2]; at 33.0 µM 100% | [2]; at 100.0 µM 99% | [3]; at 11.0 µM 98% | [3]; at 33.0 µM 99% | [3]; at 100.0 µM 99% | [4]; [17] 87% | [4]; [18] 99% | [4]; at 50.0 µM 98.7% | [5]; at 11.0 µM 97% | [5]; at 33.0 µM 99% | [5]; at 100.0 µM 99%
inactive: [6]; at 1.2 µM 3% | [7]; at 1.2 µM -5% | [7]; at 3.7 µM 19% | [8]; at 1.2 µM -1% | [9]; at 1.2 µM -8% | [10]; at 1.2 µM 6% | [10]; [17] 24% | [11]; at 1.2 µM 31% | [11]; [17] -1% | [12]; at 1.2 µM 0% | [12]; at 3.7 µM 24% | [14]; at 1.2 µM 24% | [15]; [17] 22% | [16]; at 1.2 µM -6% | [16]; at 3.7 µM 47% | [16]; [17] 41% | [1]; at 1.2 µM -8% | [1]; at 3.7 µM 25% | [2]; at 1.2 µM 14% | [3]; at 1.2 µM -13% | [3]; at 3.7 µM 59% | [5]; at 1.2 µM -3% | [5]; at 3.7 µM 60%

From PubChem BioAssay (NCI)
